# Measured values: PubChem BioAssay (NCI)
# The panel holds about 79,000 compounds, 15% with a hit somewhere; the sample as a whole holds those more often. Activity calls are given as the source filed them. No stated cut-off is given here; in the data, active means growth inhibition above about 70%; inactive means the rest.
# Columns and labels:
# [1] = NCI Yeast Anticancer Drug Screen. Data for the rad52 strain (AID 147);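 further: 0% = growth of vehicle-treated control cultures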; details: S. cerevisiae rad52 mutant growth inhibition, stronger effect = higher value
# Outline: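 Inhibition of yeast growth, referenced to vehicle controls, was the measured output for a strain with defective DNA damage repair.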
# [2] = NCI Yeast Anticancer Drug Screen. Data for the wt1 strain (AID 149);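 further: 0% = growth of vehicle-treated wt1 cultures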; details: S. cerevisiae wt1 strain (SPY 50644) growth inhibition, stronger effect = higher value
# Outline: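 Compounds are added to wt1 yeast cultures. Growth is then measured. Inhibition is expressed relative to vehicle-treated controls.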
# [3] = NCI Yeast Anticancer Drug Screen. Data for the rad50EPP+ strain (AID 151);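 further: 0% = growth of vehicle-treated control cultures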; details: S. cerevisiae rad50 mutant strain, stronger effect = higher value
# Outline: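 Genetically defined yeast (rad50EPP+, DNA damage repair alteration) is grown with compound, and inhibition of growth is expressed relative to vehicle-treated controls.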
# [4] = NCI Yeast Anticancer Drug Screen. Data for the mgt1 strain (AID 153); details: S. cerevisiae mgt1 mutant growth inhibition, stronger effect = higher value
# Outline: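 In the mgt1 strain, test compounds were added and growth inhibition was determined relative to vehicle-treated controls.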
# [5] = NCI Yeast Anticancer Drug Screen. Data for the rad50 strain (AID 155);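 further: 0% = growth of vehicle-only cultures of the same strain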; details: S. cerevisiae rad50 strain growth inhibition, stronger effect = higher value
# Outline: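 Inhibition values express reduced yeast growth in compound-treated cultures relative to vehicle-treated controls.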
# [6] = NCI Yeast Anticancer Drug Screen. Data for the mec2-1 strain (AID 157); details: S. cerevisiae mec2-1 strain, stronger effect = higher value
# Outline: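 Each compound was tested on mec2-1 yeast, a strain altered in DNA damage repair or cell cycle control. Growth inhibition is reported relative to vehicle.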
# [7] = NCI Yeast Anticancer Drug Screen. Data for the rad14 strain (AID 159);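 further: 0% = growth of vehicle-treated control cultures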; details: S. cerevisiae rad14 strain growth inhibition, stronger effect = higher value
# Outline: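 A mutant yeast strain defective in DNA damage repair is treated with compound; inhibition of its growth is scored against untreated, vehicle-exposed cultures.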
# [8] = NCI Yeast Anticancer Drug Screen. Data for the sgs1 mgt1 strain (AID 161);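 further: 0% = growth of cultures given vehicle only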; details: S. cerevisiae sgs1 mgt1 strain, stronger effect = higher value
# Outline: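 Inhibition of yeast growth, normalised to vehicle-treated controls, is reported for a strain bearing genetic alterations in DNA damage repair.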
# [9] = NCI Yeast Anticancer Drug Screen. Data for the CLN2oe strain (AID 163);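 further: 0% = growth of vehicle-only control cultures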; details: S. cerevisiae CLN2oe strain, stronger effect = higher value
# Outline: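 First, the altered yeast strain was treated with each compound; second, its growth was measured; finally, inhibition was derived by comparison with vehicle controls.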
# [10] = NCI Yeast Anticancer Drug Screen. Data for the cln2 rad14 strain (AID 165);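 further: 0% = growth equal to vehicle treated cultures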; details: S. cerevisiae cln2 rad14 strain, stronger effect = higher value
# Outline: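 Test compounds were added to cln2 rad14 yeast cultures; inhibition of growth was then determined by comparison with vehicle treatment.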
# [11] = NCI Yeast Anticancer Drug Screen. Data for the bub3 strain (AID 167); details: S. cerevisiae bub3 mutant strain, stronger effect = higher value
# Outline: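 Steps: expose the mutant yeast strain to compound; grow alongside vehicle-treated cultures; measure growth; express inhibition against the vehicle cultures.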
# [12] = NCI Yeast Anticancer Drug Screen. Data for the wt2 strain (AID 169);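 further: 0% = growth of vehicle-treated yeast cultures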; details: S. cerevisiae wt2 strain growth inhibition, stronger effect = higher value
# Outline: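 The panel's yeast strains carry defined changes in DNA repair or cell cycle genes. Each strain is grown with compound, and growth loss is scored relative to vehicle.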
# [13] = NCI Yeast Anticancer Drug Screen. Data for the mlh1 strain (AID 171);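 further: 0% = growth of vehicle-treated control cultures of the same strain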; details: S. cerevisiae mlh1 strain growth inhibition, stronger effect = higher value
# Outline: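 Inhibition values reflect reduced yeast growth in the presence of compound, referenced to vehicle controls, using a strain chosen for its alteration in DNA repair or cell cycle control.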
# [14] = NCI Yeast Anticancer Drug Screen. Data for the sgs1 strain (AID 173);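 further: 0% = growth of vehicle-only control cultures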; details: S. cerevisiae sgs1 mutant, stronger effect = higher value
# Outline: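 Vehicle-treated cultures served as reference for growth inhibition of a yeast strain altered in DNA damage repair or cell cycle control after compound exposure.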
# [15] = NCI Yeast Anticancer Drug Screen. Data for the rad18 strain (AID 177); details: S. cerevisiae rad18 mutant growth inhibition, stronger effect = higher value
# Outline: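 Steps: expose repair-mutant yeast to compound; measure growth; express as inhibition relative to vehicle control.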
# [16] = at 5.0 µM (retest, dose inferred, filed as 0.5)
# [17] = at 50.0 µM (retest, dose inferred, filed as 5.0)
structure (smiles),measurement,setting,value
CCOC1=C/C(=N\Nc2ccc([N+](=O)[O-])cc2)CCC1,growth inhibition,[1]; at 1.2 µM,0% (inactive)
same,growth inhibition,[1]; at 3.7 µM,8% (inactive)
same,growth inhibition,[1]; at 11.0 µM,29% (inactive)
same,growth inhibition,[1]; at 33.0 µM,69% (inactive)
same,growth inhibition,[1]; at 100.0 µM,26% (inactive)
same,growth inhibition,[2]; at 1.2 µM,0% (inactive)
same,growth inhibition,[2]; at 3.7 µM,7% (inactive)
same,growth inhibition,[2]; at 11.0 µM,9% (inactive)
same,growth inhibition,[2]; at 33.0 µM,24% (inactive)
same,growth inhibition,[2]; at 100.0 µM,18% (inactive)
same,growth inhibition,[3]; at 1.2 µM,3% (inactive)
same,growth inhibition,[3]; at 3.7 µM,20% (inactive)
same,growth inhibition,[3]; at 11.0 µM,70% (active)
same,growth inhibition,[3]; at 33.0 µM,87% (active)
same,growth inhibition,[3]; at 100.0 µM,58% (inactive)
same,growth inhibition,[4]; at 1.2 µM,3% (inactive)
same,growth inhibition,[4]; at 3.7 µM,9% (inactive)
same,growth inhibition,[4]; at 11.0 µM,18% (inactive)
same,growth inhibition,[4]; at 33.0 µM,22% (inactive)
same,growth inhibition,[4]; at 100.0 µM,10% (inactive)
same,growth inhibition,[5]; at 1.2 µM,3% (inactive)
same,growth inhibition,[5]; at 3.7 µM,10% (inactive)
same,growth inhibition,[5]; [16],17% (inactive)
same,growth inhibition,[5]; at 11.0 µM,22% (inactive)
same,growth inhibition,[5]; at 33.0 µM,30% (inactive)
same,growth inhibition,[5]; [17],51% (inactive)
same,growth inhibition,[5]; at 50.0 µM,23.4% (inactive)
same,growth inhibition,[5]; at 100.0 µM,10% (inactive)
same,growth inhibition,[6]; at 1.2 µM,0% (inactive)
same,growth inhibition,[6]; at 3.7 µM,5% (inactive)
same,growth inhibition,[6]; [16],1% (inactive)
same,growth inhibition,[6]; at 11.0 µM,19% (inactive)
same,growth inhibition,[6]; at 33.0 µM,31% (inactive)
same,growth inhibition,[6]; [17],67% (inactive)
same,growth inhibition,[6]; at 50.0 µM,37.9% (inactive)
same,growth inhibition,[6]; at 100.0 µM,11% (inactive)
same,growth inhibition,[7]; at 1.2 µM,2% (inactive)
same,growth inhibition,[7]; at 3.7 µM,9% (inactive)
same,growth inhibition,[7]; at 11.0 µM,27% (inactive)
same,growth inhibition,[7]; at 33.0 µM,73% (active)
same,growth inhibition,[7]; at 100.0 µM,33% (inactive)
same,growth inhibition,[8]; [16],10% (inactive)
same,growth inhibition,[8]; [17],21% (inactive)
same,growth inhibition,[8]; at 50.0 µM,48.6% (inactive)
same,growth inhibition,[9]; at 1.2 µM,-1% (inactive)
same,growth inhibition,[9]; at 3.7 µM,-6% (inactive)
same,growth inhibition,[9]; at 11.0 µM,21% (inactive)
same,growth inhibition,[9]; at 33.0 µM,15% (inactive)
same,growth inhibition,[9]; at 100.0 µM,-5% (inactive)
same,growth inhibition,[10]; [16],5% (inactive)
same,growth inhibition,[10]; [17],10% (inactive)
same,growth inhibition,[10]; at 50.0 µM,29.5% (inactive)
same,growth inhibition,[11]; at 1.2 µM,-3% (inactive)
same,growth inhibition,[11]; at 3.7 µM,4% (inactive)
same,growth inhibition,[11]; [16],-1% (inactive)
same,growth inhibition,[11]; at 11.0 µM,11% (inactive)
same,growth inhibition,[11]; at 33.0 µM,15% (inactive)
same,growth inhibition,[11]; [17],33% (inactive)
same,growth inhibition,[11]; at 50.0 µM,95% (active)
same,growth inhibition,[11]; at 100.0 µM,18% (inactive)
same,growth inhibition,[12]; at 1.2 µM,-1% (inactive)
same,growth inhibition,[12]; at 3.7 µM,3% (inactive)
same,growth inhibition,[12]; at 11.0 µM,7% (inactive)
same,growth inhibition,[12]; at 33.0 µM,24% (inactive)
same,growth inhibition,[12]; at 100.0 µM,11% (inactive)
same,growth inhibition,[13]; at 1.2 µM,0% (inactive)
same,growth inhibition,[13]; at 3.7 µM,5% (inactive)
same,growth inhibition,[13]; at 11.0 µM,11% (inactive)
same,growth inhibition,[13]; at 33.0 µM,17% (inactive)
same,growth inhibition,[13]; at 100.0 µM,7% (inactive)
same,growth inhibition,[14]; at 1.2 µM,1% (inactive)
same,growth inhibition,[14]; at 3.7 µM,3% (inactive)
same,growth inhibition,[14]; at 11.0 µM,18% (inactive)
same,growth inhibition,[14]; at 33.0 µM,50% (inactive)
same,growth inhibition,[14]; at 100.0 µM,20% (inactive)
same,growth inhibition,[15]; at 1.2 µM,4% (inactive)
same,growth inhibition,[15]; at 3.7 µM,8% (inactive)
same,growth inhibition,[15]; at 11.0 µM,30% (inactive)
same,growth inhibition,[15]; at 33.0 µM,62% (inactive)
same,growth inhibition,[15]; at 100.0 µM,55% (inactive)
CCN(CC)CCN(C)CCc1ccc(Br)cc1,growth inhibition,[1]; at 1.2 µM,12% (inactive)
same,growth inhibition,[1]; at 3.7 µM,19% (inactive)
same,growth inhibition,[1]; at 11.0 µM,37% (inactive)
same,growth inhibition,[1]; at 33.0 µM,48% (inactive)
same,growth inhibition,[1]; at 100.0 µM,91% (active)
same,growth inhibition,[2]; at 1.2 µM,5% (inactive)
same,growth inhibition,[2]; at 3.7 µM,11% (inactive)
same,growth inhibition,[2]; at 11.0 µM,19% (inactive)
same,growth inhibition,[2]; at 33.0 µM,32% (inactive)
same,growth inhibition,[2]; at 100.0 µM,83% (active)
same,growth inhibition,[3]; at 1.2 µM,-3% (inactive)
same,growth inhibition,[3]; at 3.7 µM,-3% (inactive)
same,growth inhibition,[3]; at 11.0 µM,-2% (inactive)
same,growth inhibition,[3]; at 33.0 µM,-2% (inactive)
same,growth inhibition,[3]; at 100.0 µM,-3% (inactive)
same,growth inhibition,[4]; at 1.2 µM,5% (inactive)
same,growth inhibition,[4]; at 3.7 µM,10% (inactive)
same,growth inhibition,[4]; at 11.0 µM,40% (inactive)
same,growth inhibition,[4]; at 33.0 µM,84% (active)
same,growth inhibition,[4]; at 100.0 µM,96% (active)
same,growth inhibition,[5]; at 1.2 µM,7% (inactive)
same,growth inhibition,[5]; at 3.7 µM,10% (inactive)
same,growth inhibition,[5]; [16],-6% (inactive)
same,growth inhibition,[5]; at 11.0 µM,20% (inactive)
same,growth inhibition,[5]; at 33.0 µM,50% (inactive)
same,growth inhibition,[5]; [17],11% (inactive)
same,growth inhibition,[5]; at 50.0 µM,31.8% (inactive)
same,growth inhibition,[5]; at 100.0 µM,85% (active)
same,growth inhibition,[6]; at 1.2 µM,10% (inactive)
same,growth inhibition,[6]; at 3.7 µM,17% (inactive)
